# Assay results reported in ChEMBL document CHEMBL3988442, “University of Dundee, Small-Polar-MMV Screening Library” (2021).
# In all, about 66,000 compounds went through this assay and about 960 (1.5%) showed an effect of 50% or more. The list comes from a sample in which strong results are over-represented; it also holds similar structures and randomly drawn compounds.
# Test system: Trypanosoma brucei
# Assay: Trypanosoma brucei 72 hour study
# Assay type: functional, organism-based
# Parameters: scale not given: in the data most compounds retested in dose-response had high values
smiles,measurement,setting,value
COc1cc(N2CC[C@@H](O)[C@@H]2Cc2ccncc2)ncn1.O=C(O)C(F)(F)F,Percent Effect,"30 µM, 30.03 µM",35.07%
COc1ccc(F)c(-c2ncccc2NC(=O)C(C)C)c1,Percent Effect,"30 µM, 30.03 µM",20.56%
COc1cc(F)ccc1-c1ncccc1NC(=O)C(C)C,Percent Effect,"30 µM, 30.03 µM",52.34%
COc1ncccc1-c1ncccc1NC(=O)C(C)C,Percent Effect,"30 µM, 30.03 µM",34.88%
Cl.Nc1ncnc2nc(C3CCCCN3)ccc12 (centres undefined),Percent Effect,"30.3 µM, […]",5.297%
COCCN1CCC(CN(CC2CCCO2)C(=O)CNC(C)=O)CC1 (centres undefined),Percent Effect,"30 µM, 30.03 µM",3.281%
CCn1cc(CN2CCCN(C(=O)CCn3cc(C)cn3)CC2)cn1,Percent Effect,"30.3 µM, […]",-9.74%
same,Percent Effect,"10 mM, 10 mM as filed; unlikely as a test dose",-22.46%
CN(C)CCNC(=O)c1cc(-c2cnc(N3CCCC3)nc2)cn1C.O=C(O)C(F)(F)F,Percent Effect,"30 µM, 30.03 µM",97.37%
CN(C)CCNC(=O)c1cc(-c2cnc(N3CCOCC3)nc2)cn1C.O=C(O)C(F)(F)F,Percent Effect,"30.3 µM, […]",-753.9%
CCCNC(=O)c1cc(-c2cnc(N3CCCC3)nc2)cn1C,Percent Effect,"30.3 µM, […]",-994.8%
Cl.Cn1nc(C2CCCN(Cc3cc(F)ccc3F)C2)c2nccnc21 (centres undefined),Percent Effect,"30.3 µM, […]",20.63%
CN1[C@@H](C(=O)NCC2CC2)C[C@H]2CN(Cc3ccsc3)C[C@H]21.O=C(O)C(F)(F)F.O=C(O)C(F)(F)F,Percent Effect,"30.3 µM, […]",-48.96%
Cn1nc(COCC2CC2)c2c1CN(CC1CC1)CC2.O=C(O)C(F)(F)F.O=C(O)C(F)(F)F,Percent Effect,"30.3 µM, […]",-59.62%
CN(Cc1ccc2c(c1)OCO2)C(=O)c1ccc(C2CCCNC2)cc1 (centres undefined),Percent Effect,"30 µM, 30.03 µM",78.75%
CN(Cc1ccc2c(c1)OCO2)C(=O)c1ccc(=O)n(C)c1,Percent Effect,"30.3 µM, […]",-33.31%
CC(C)Cc1cc(CNC(=O)c2ccccc2C2CCNC2)no1 (centres undefined),Percent Effect,"30 µM, 30.03 µM",-25.71%
O=C(NCc1ccc2c(c1)CCCO2)c1ccccc1C1CCNC1 (centres undefined),Percent Effect,"30 µM, 30.03 µM",-18.86%
O=C(NCc1ccc2c(c1)OCO2)c1ccccc1C1CCNC1 (centres undefined),Percent Effect,"30 µM, 30.03 µM",75.73%
CSc1cccc(CN(C)C(=O)c2ccc(C3CCCNC3)cc2)c1 (centres undefined),Percent Effect,"30 µM, 30.03 µM",45.3%
CC(C)OCCCN(Cc1ccncc1)Cc1cccc(F)c1F.Cl,Percent Effect,"30.3 µM, […]",-30.88%
N#Cc1ccc(S(=O)(=O)NC(=O)c2csc(-c3ccco3)n2)cc1,Percent Effect,"30.3 µM, […]",2.361%
CCc1ccc(CN2C[C@@H](C)C3(CCN(CC(=O)N(C)C)C3=O)C2)o1.O=C(O)C(F)(F)F (some centres undefined),Percent Effect,"30.3 µM, […]",4.737%
CC(=O)N1N=C(c2cccs2)OC1C(=O)NCc1ccc(C)o1 (centres undefined),Percent Effect,"30.3 µM, […]",9.707%
same,Percent Effect,"10 mM, 10 mM as filed; unlikely as a test dose",-41.55%
COc1ccc(CCC(=O)NCCN2CCC(c3cccs3)CC2)cc1,Percent Effect,"30 µM, 30.03 µM",100%
O=C(NCCc1ccccc1)NCCN1CCC(c2cccs2)CC1,Percent Effect,"30 µM, 30.03 µM",47.79%
CC(=O)NCCN1CCC(c2cccs2)CC1,Percent Effect,"30 µM, 30.03 µM",-43.56%
CC1CCCN(Cc2ccnc(-c3cccnc3)n2)C1.O=C(O)CC(O)(CC(=O)O)C(=O)O (centres undefined),Percent Effect,"30.3 µM, […]",9.831%
CS(=O)(=O)NCCC(=O)Nc1cnn(-c2ccccc2Cl)c1,Percent Effect,"30.3 µM, […]",-13.82%
O=C(CCCNC(=O)C1CC1)Nc1cnn(-c2ccccc2Cl)c1,Percent Effect,"30 µM, 30.03 µM",60.12%
O=C(CCN1C(=O)CCC1=O)Nc1cnn(-c2ccccc2Cl)c1,Percent Effect,"30 µM, 30.03 µM",-41.29%
O=C(O)C(F)(F)F.O=C(O)C(F)(F)F.O=c1ccc2c(n1Cc1ccncc1)CCN(Cc1ccoc1)CC2,Percent Effect,"30 µM, 30.03 µM",-36.06%
Cl.c1nc(CCC2CCCCN2)cc(N2CCCC2)n1 (centres undefined),Percent Effect,"30.3 µM, […]",-10.52%
CC(C)N1CCC(N2CCC(C(=O)N(C)C)CC2)CC1.O=C(O)C(F)(F)F.O=C(O)C(F)(F)F,Percent Effect,"30.3 µM, […]",-22.06%
COC(=O)C1CCN(C(=O)c2cc(Br)ccc2-n2cnnn2)CC1,Percent Effect,"30 µM, 30.03 µM",-52.11%
NC(=O)N1CCCC(C(=O)N2CCN(c3nsc4ccccc34)CC2)C1 (centres undefined),Percent Effect,"30.3 µM, […]",39.11%
CCN1CC(C(=O)N2CCN(c3nsc4ccccc34)CC2)CCC1=O (centres undefined),Percent Effect,"30.3 µM, […]",18.26%
CC(C)N1CCCC(C(=O)N2CCN(c3nsc4ccccc34)CC2)C1 (centres undefined),Percent Effect,"30.3 µM, […]",50.26%
CN(C)C(=O)c1cnc2n1CCN(Cc1cccnc1)C2.O=C(O)C(F)(F)F.O=C(O)C(F)(F)F,Percent Effect,"30.3 µM, […]",-389.6%
O=C(O)C(F)(F)F.O=C(O)C(F)(F)F.O=C(O)C(F)(F)F.c1ccc(CN2CCc3c(COCC4CC4)cncc3C2)nc1,Percent Effect,"30.3 µM, […]",-75.06%
CN1C[C@@H](N)C[C@H]1C(=O)N1CCC(CCCc2ccccc2)CC1,Percent Effect,"30 µM, 30.03 µM",-31.74%
OC1(CN2CCCCC2)CCN(c2ccc(C(F)(F)F)cn2)C1 (centres undefined),Percent Effect,"30.3 µM, […]",3.051%
N#CC1=C(N)Nn2c(nnc2-c2ccccc2F)S1,Percent Effect,"30 µM, 30.03 µM",-51.04%
CCn1cc(CNc2ccc3nccnc3c2)cn1,Percent Effect,"30 µM, 30.03 µM",99.73%
CCn1cc(CNc2ccc(Br)c(OC)c2)cn1,Percent Effect,"30 µM, 30.03 µM",-16.49%
CCn1cc(CNc2ccc(F)c(N3CCCS3(=O)=O)c2)cn1,Percent Effect,"30 µM, 30.03 µM",-16.14%
Nc1nc(O)cc(N2CCC(c3cc(Cc4ccccc4)n[nH]3)CC2)n1,Percent Effect,"30.3 µM, […]",-102.6%
Nc1cc(N2CCC(c3cc(Cc4ccccc4)n[nH]3)CC2)ccn1,Percent Effect,"30.3 µM, […]",99.46%
Nc1nccc(N2CCC(c3cc(Cc4ccccc4)n[nH]3)CC2)n1,Percent Effect,"30.3 µM, […]",36.98%
COc1ccc(C(=O)NCC(c2cccn2C)N2CCCC2)cc1OC (centres undefined),Percent Effect,"30.3 µM, […]",-9.189%
COc1cccc(C(=O)NCC(c2cccn2C)N2CCCC2)c1OC (centres undefined),Percent Effect,"30.3 µM, […]",-16.52%
COc1cccc(OC)c1C(=O)NCC(c1cccn1C)N1CCCC1 (centres undefined),Percent Effect,"30.3 µM, […]",99.38%
CO[C@@H]1CCN(C(=O)Cc2ccsc2)[C@H]1Cc1cccnc1.O=C(O)C(F)(F)F,Percent Effect,"30.3 µM, […]",-12.88%
Cc1cccc(COC[C@H]2CC[C@H]3[C@H](CCN3C(=O)CC3CC3)O2)n1.O=C(O)C(F)(F)F,Percent Effect,"30 µM, 30.03 µM",22.76%
CCOc1ccc(CN[C@@H]2COC[C@H]2c2ccc(F)cc2)cc1.O=C(O)CC(O)(CC(=O)O)C(=O)O,Percent Effect,"30.3 µM, […]",-47.65%
COCCN1C[C@H]2CC[C@@H]1CN(C(=O)CCn1cc(Cl)cn1)C2,Percent Effect,"30.3 µM, […]",4.772%
Cc1nc(CNc2nc(-c3ccco3)nc3c2CCNCC3)n[nH]1,Percent Effect,"30 µM, 30.03 µM",14.93%
Cc1nc2c(c(NCc3cc4ccccc4s3)n1)CCNCC2,Percent Effect,"30.3 µM, […]",99.88%
Cc1nc2c(c(NCc3nc4ccccc4s3)n1)CCNCC2,Percent Effect,"30.3 µM, […]",53.81%
Cc1nc2c(c(NCC3Cc4ccccc4CN3C)n1)CCNCC2 (centres undefined),Percent Effect,"30.3 µM, […]",15.13%
Cc1nc2c(c(NCc3ccc(-c4ccccn4)s3)n1)CCNCC2,Percent Effect,"30.3 µM, […]",42.43%
Cc1nc2c(c(NCC(O)c3ccccc3Cl)n1)CCNCC2 (centres undefined),Percent Effect,"30 µM, 30.03 µM",-31.73%
CC(C)CN1CCO[C@H]2CCN(c3cnccn3)CC[C@@H]21.O=C(O)C(F)(F)F,Percent Effect,"30.3 µM, […]",-43.11%
CCCS(=O)(=O)N1C[C@H]2C[C@H](C(=O)N3CCCC3)[C@@H](C1)O2,Percent Effect,"30.3 µM, […]",-3.417%
Cc1occc1C(=O)N1C[C@@H]2OCCN(C(C)C)[C@@H]2C1.O=C(O)C(F)(F)F,Percent Effect,"30 µM, 30.03 µM",5.268%
CS(=O)(=O)N1CCN(CC(O)COc2ccc(Cl)cc2)CC1 (centres undefined),Percent Effect,10 µM,-47.15%
Cc1csc(CN2CCC[C@]3(C[C@@H](OCC4CC4)CO3)C2)n1.O=C(O)C(F)(F)F,Percent Effect,"30 µM, 30.03 µM",-17.53%
OC1(CN2CCCC2)CCCN(Cc2ccc(F)cc2Cl)C1 (centres undefined),Percent Effect,"30 µM, 30.03 µM",-4.937%
Cc1cc(F)ccc1CN1CCC(O)(CN2CCCCC2)C1 (centres undefined),Percent Effect,"30 µM, 30.03 µM",-52.45%
Cc1cc(F)ccc1CN1CCCC(O)(CN2CCCC2)C1 (centres undefined),Percent Effect,"30.3 µM, […]",54.93%
CN(C)CCN(Cc1ccccn1)Cc1ccnn1C1CCCCO1.O=C(O)CC(O)(CC(=O)O)C(=O)O (centres undefined),Percent Effect,"30.3 µM, […]",-14.13%
Cn1nnc2c1C(COCC1CC1)CN(Cc1ccoc1)C2.O=C(O)C(F)(F)F (centres undefined),Percent Effect,"30 µM, 30.03 µM",5.795%
CCNc1ccnc(N2Cc3cnn(Cc4ccc(F)cc4)c3C2)n1,Percent Effect,"30 µM, 30.03 µM",57.35%
CNc1cc(C)nc(N2Cc3cnn(Cc4ccc(F)cc4)c3C2)n1,Percent Effect,"30 µM, 30.03 µM",98.86%
Fc1ccc(Cn2ncc3c2CN(c2ncccn2)C3)cc1,Percent Effect,"30 µM, 30.03 µM",2.324%
Cc1cc(C)nc(N2Cc3cnn(Cc4ccc(F)cc4)c3C2)n1,Percent Effect,"30 µM, 30.03 µM",3.465%
Cc1nc(N2Cc3cnn(Cc4ccc(F)cc4)c3C2)no1,Percent Effect,"30 µM, 30.03 µM",12.66%
Cc1ccnc(N2Cc3cnn(Cc4ccc(F)cc4)c3C2)n1,Percent Effect,"30 µM, 30.03 µM",-9.847%
CC(C)c1nn(C)c(Cl)c1CNCc1ccc(N(C)C)nc1.Cl,Percent Effect,"30.3 µM, […]",12.78%
CC(C)CN1CCC2(CCN(Cc3ccc(F)cc3)CC2)C1=O.O=C(O)C(F)(F)F,Percent Effect,"30.3 µM, […]",15.86%
Cc1cccc(CN2CCCCC2c2n[nH]cc2-c2cc(C)no2)c1.Cl (centres undefined),Percent Effect,"30.3 µM, […]",54.66%
Cc1cccc(CN2CCCC2c2cccc(CCC(=O)O)n2)c1 (centres undefined),Percent Effect,"30.3 µM, […]",-27.55%
Cc1nccc(C2CCCCN2Cc2cccc(F)c2)n1 (centres undefined),Percent Effect,"30.3 µM, […]",-5.435%
Cc1cccc(CN2CCCC2c2cccc(Nc3nccs3)n2)c1 (centres undefined),Percent Effect,"30.3 µM, […]",33.44%
Cc1cc(C2CCCN2Cc2cc(-c3ccco3)on2)on1 (centres undefined),Percent Effect,"30 µM, 30.03 µM",-36.29%
Cc1nc(C2CN(Cc3ccccc3C)CCO2)no1 (centres undefined),Percent Effect,"30.3 µM, […]",-23.18%
CN(CC1(O)CCCN(c2ccccn2)C1)C(=O)CCc1cccs1 (centres undefined),Percent Effect,"30.3 µM, […]",19.98%
Cc1ccc(CN(CCCN2CCOCC2)Cc2cnn(C)c2)o1.O=C(O)CC(O)(CC(=O)O)C(=O)O,Percent Effect,"30.3 µM, […]",-8.498%
COCCN1C2(CCN(Cc3nccs3)C2)c2ccccc2S1(=O)=O.O=C(O)C(F)(F)F (centres undefined),Percent Effect,"30.3 µM, […]",-203.3%
O=C(c1ccc(=O)[nH]c1)N1CCC(Oc2cccc(C(F)(F)F)c2)CC1,Percent Effect,"30.3 µM, […]",9.238%
CC(=O)N1CCN(C(=O)c2cnc(OC(C)C)c(Cl)c2)CC1,Percent Effect,"30.3 µM, […]",-3.997%
Cn1c(CCN2CCN(CCc3ccccc3)CC2)nc2ccccc21,Percent Effect,"30 µM, 30.03 µM",-13.15%
NC(=O)c1ccccc1NC(=O)CCN1CCN(c2ccccc2)CC1,Percent Effect,"30 µM, 30.03 µM",4.761%
